Among the data in PubChem BioAssay are z-score values, retold here.

The source made the active and inactive calls.

Experiment [1] can be described thus: A549 cell viability effects, profiling panel, calcein-AM fluorescence, 48 h, basal (AID 1162). As to conditions: higher = more signal.
Experiment [2] can be described thus: adipocyte viability effects, profiling panel, cell-based, 3T3-L1 adipocytes, calcein-AM fluorescence, 48 h, basal (AID 1163). As to conditions: 3T3-L1 adipocytes viability, higher = more signal.
Experiment [3] in a line: HepG2 cell viability effects, profiling panel, calcein-AM fluorescence, 48 h, basal (AID 1164). As to conditions: higher = more signal.
Experiment [4] in a line: MM1S cell viability effects, profiling panel, calcein-AM fluorescence, 48 h, basal (AID 1165).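 Also: viability of MM1S multiple myeloma cells under basal unstimulated conditions.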 As to conditions: higher = more signal.
A short description of experiment [5]: basal RPMI8226 viability, no added stimulus, profiling panel, cell-based, calcein-AM fluorescence, 48 h, PK04 Diversity Set (AID 1166).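 Also: cells grown under basal conditions without added stimulus.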 The settings on record: RPMI8226 myeloma viability, higher = more signal.
Experiment [6] is described as follows: basal HepG2 mitochondrial membrane potential changes, profiling panel, cell-based, JC-1 fluorescence, 24 h, 100 nL compound (AID 1167). As to conditions: higher = more signal.
The nature of experiment [7]: basal 3T3-L1 adipocyte mitochondrial potential changes, profiling panel, cell-based, JC-1 fluorescence, 3T3-L1 adipocytes, 24 h, 100 nL compound (AID 1168). The settings on record: JC-1 mitochondrial fluorescence, higher = more signal, called active from +8 up or from −8 down.
A short description of experiment [8]: basal RPMI8226 mitochondrial membrane potential changes, profiling panel, cell-based, JC-1 fluorescence, 24 h, 100 nL compound (AID 1169). The settings on record: RPMI8226 myeloma, JC-1 mitochondrial potential fluorescence, higher = more signal.
Experiment [9] is described as follows: basal MM1S mitochondrial membrane potential changes, profiling panel, cell-based, JC-1 fluorescence, 24 h, 100 nL compound (AID 1170). As to conditions: higher = more signal.
Experiment [10] can be described thus: A549 lung cancer cell viability effects, profiling panel, resazurin fluorescence, 24 h, PK04 Diversity Set (AID 1171). The settings on record: higher = more signal, called active from +8 up or from −8 down.
Also: test concentration not given here.

As for `C[C@@H]1CC[C@H]2C(=O)O[C@@H](CN=[N+]=[N-])CN2[C@H]1c1ccc(Br)cc1`, the z-score is -3.8 in experiment [1]; 0.254 in [2]; -4.54 in [3]; -3.04 in [4]; -4.07 in experiment [5]; -2.08 in experiment [6]. For the same compound, the z-score in experiment [7] was -0.62 (inactive); in [8] it was -1.18; in [9] it was -1.33; in experiment [10], -0.487 (inactive).

With `COc1cccc([C@H]2Oc3ccc(OC)cc3C(=NO[C@@H](C)c3cc(-c4c(C)cc(C)cc4C)no3)[C@@H]2O)c1`, the z-score in experiment [1] was -0.744; in [2], -0.583; in experiment [3], -1.08; in experiment [4], -1.38; in experiment [5], -0.845; in experiment [6], -2.54. The z-score is -2.31 (inactive) in [7], 0.118 in experiment [8], 0.463 in experiment [9] and 0.321 (inactive) in experiment [10].

As to `CC(C)(C)N1C(=O)[C@H]2[C@H]3[C@H](O)[C@H](O)CC(=NNC(=O)OCc4ccccc4)[C@H]3CC[C@H]2C1=O`, the z-score in experiment [1] was -1.13; in experiment [2], 1.11; in experiment [3] it was -0.516; in experiment [4], -0.269; in experiment [5] it was -0.934; in [6], -0.639. For the same compound, the z-score in [7] is -1.49 (inactive); in experiment [8], -0.411; in experiment [9] it was -0.823; in experiment [10] it was 0.321 (inactive).

For `CC(C)[C@@H](OCc1ccccc1)[C@H](C)C=NO[C@@H](C)c1cn([C@H](CO)Cc2ccccc2)nn1`, the z-score in experiment [1] was 0.0751; in [2], 0.143; in experiment [3], -0.112; in experiment [4], -0.265; in experiment [5], 0.0853; in experiment [6], -0.944. For the same compound, the z-score in experiment [7] is -1.54 (inactive); in experiment [8], 0.362; in [9], -0.318; in [10], -0.877 (inactive).

As for `C[C@@H]1CC[C@H]2C(=O)N3[C@@H](CC[C@@H](C)[C@@H]3c3ccc(Br)cc3)C(=O)N2[C@H]1c1ccc(Br)cc1`, the z-score was -0.569 in [1]; -0.42 in [2]; -0.0355 in [3]; -2.69 in [4]; -2.57 in experiment [5]; 1.65 in experiment [6]. In addition, the z-score in experiment [7] was -0.76 (inactive); in experiment [8], -0.22; in [9], 1.41; in experiment [10], 0.632 (inactive).

On to `CC(C)CON=C1C[C@@H](O)[C@@H](O)[C@@H]2[C@@H]3C(=O)N(C(C)(C)C)C(=O)[C@@H]3CC[C@@H]12`, for which the z-score in [1] was -0.502; in experiment [2] it was 1.07; in experiment [3] it was -0.337; in experiment [4], 0.086; in [5], -0.289; in experiment [6], -0.0218. Moreover, the z-score in [7] was 0.174 (inactive); in experiment [8], -0.865; in [9] it was 0.342; in experiment [10] it was -0.288 (inactive).

With `CCN1C(=O)[C@H]2[C@H]3[C@H](O)[C@H](O)CC(=NOCC=C(C)CCC=C(C)C)[C@@H]3CC[C@H]2C1=O`, the z-score in [1] is -0.0234; in experiment [2], 0.28; in [3] it was -0.196; in experiment [4] it was -0.701; in experiment [5] it was 0.203; in [6], -0.731. In addition, the z-score was -1.56 (inactive) in experiment [7], -0.321 in experiment [8], 0.355 in experiment [9] and 0.298 (inactive) in experiment [10].

Turning to `COc1ccc(OC[C@@H]2CC3[C@@H](c4ccc(Br)cc4)[C@H](C)CC[C@H]3C(=O)O2)cc1` (stereo not given in full), the z-score in [1] was 0.228; in [2], 0.0081; in experiment [3], 0.139; in experiment [4] it was 0.332; in experiment [5], -0.204; in experiment [6] it was -0.96. For the same compound, the z-score in experiment [7] was 0.533 (inactive); in experiment [8], 0.196; in experiment [9] it was 0.0404; in [10] it was 0.582 (inactive).

As to `CC(C)(C)N1C(=O)[C@H]2[C@H]3[C@H](O)[C@H](O)CC(=NOC[C@@H](O)COCc4ccco4)[C@H]3CC[C@H]2C1=O`, the z-score was -0.0309 in [1]; 0.676 in [2]; 0.082 in [3]; 0.406 in experiment [4]; -0.139 in experiment [5]; -0.368 in [6]. In addition, the z-score in experiment [7] is 0.856 (inactive); in experiment [8] it was -0.631; in experiment [9], -0.914; in experiment [10] it was -0.679 (inactive).

In the case of `CO[C@H]1COC(=O)[C@H](CCSC)NC(=O)CC=C[C@@H](C)[C@H](OC)COC(=O)[C@@H](OCc2ccccc2)C=C[C@@H]1C`, the z-score in [1] is -0.843; in [2], -0.161; in experiment [3], -1.1; in experiment [4], -0.0051; in experiment [5], 0.241; in [6] it was 0.247. Besides, the z-score in [7] was -1.75 (inactive); in [8], 0.759; in [9], -0.491; in experiment [10] it was 0.886 (inactive).

`COc1ccc(COC(=O)NN=C2C[C@@H](O)[C@@H](O)[C@@H]3[C@@H]4C(=O)N(Cc5ccccc5)C(=O)[C@@H]4CC[C@@H]23)cc1`: the z-score is -0.178 in [1]; -0.641 in experiment [2]; -0.13 in experiment [3]; 0.458 in experiment [4]; 1.61 in experiment [5]; 0.335 in experiment [6]. For the same compound, the z-score was -0.289 (inactive) in [7], 0.76 in experiment [8], -1.46 in experiment [9] and 0.399 (inactive) in [10].

Turning to `COc1ccc2c(c1)O[C@@H](c1cccc(C(F)(F)F)c1)[C@H](O)C2=O`, the z-score in experiment [1] is 0.759; in [2], -0.941; in experiment [3] it was -0.294; in experiment [4], -0.277; in experiment [5], 1.29; in experiment [6] it was -1.25. The z-score in experiment [7] is 0.0155 (inactive); in [8], -0.239; in experiment [9], -0.724; in experiment [10], -0.536 (inactive).

For the compound `CC(C)C(=O)N[C@H]1CCCN1C(=O)C=Cc1ccccc1`, the z-score is -0.0724 in [1]; -0.578 in experiment [2]; 0.176 in experiment [3]; -0.903 in [4]; -0.1 in [5]; -0.541 in experiment [6]. For the same compound, the z-score in [7] is -0.288 (inactive); in experiment [8] it was 0.6; in [9], -0.0562; in [10], 0.182 (inactive).

Regarding `CCN1C(=O)[C@H]2[C@H]3[C@H](O)[C@H](O)CC(=NO[C@@H]4O[C@H](COC(C)=O)[C@@H](OC(C)=O)[C@H](OC(C)=O)[C@H]4OC(C)=O)[C@@H]3CC[C@H]2C1=O`, the z-score in [1] was 0.13; in [2] it was -0.81; in experiment [3], -0.145; in experiment [4], -1.29; in experiment [5] it was -1.05; in experiment [6], -0.611. Moreover, the z-score was -1.51 (inactive) in [7], 0.69 in experiment [8], -0.654 in experiment [9] and -0.959 (inactive) in experiment [10].
